Compound activity: PubChem, National Center for Advancing Translational Sciences (NCATS)
JMJD2A Tudor inh – inhibitors of human JMJD2A Tudor domain; O75164; AlphaScreen JMJD2A-Tudor / H3K4me3 peptide binding; Potency, µM (doses to about 114 µM), inactives show at the top dose activity change, negative = inhibition, hits mostly inhibitors; 390,000 compounds, 4.4% hits; AID 504339; note: % is set by controls: 0 for no effect and ±100 for the full control effect; nearly all actives have a fitted effect of over 50% in size
L3MBTL1 inh – inhibitors of human L3MBTL1 | AID 485360 | Potency, µM (highest dose often 57.1 µM), inactives show top-dose activity, negative = inhibition, hits mostly inhibitors | AlphaScreen L3MBTL1–H3K9me1 peptide binding | Q9Y468 | 230,000 compounds, 0.66% hits; note: % is set by controls: 0 for no effect and ±100 for the full control effect; nearly all actives have a fitted effect of over 60% in size
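Read-out is AlphaScreen signal from streptavidin donor and nickel chelate acceptor beads (10 ug/mL final each) bridging L3MBTL1 (50 nM) and biotinylated K9-monomethylated H3(1-15) peptide (75 nM), after 30 min compound exposure at room temperature.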
BAZ2B inh – blocks human BAZ2B | AlphaScreen BAZ2B-H3K14Ac peptide displacement | Potency, µM (doses to about 114 µM), for the others: top-dose activity change, negative = inhibition, hits mostly inhibitors | Q9UIF8 | 360,000 compounds, 4.4% hits; note: % is set by controls: 0 for no effect and ±100 for the full control effect; nearly all actives have a fitted effect of over 60% in size
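Protein-peptide AlphaScreen: BAZ2B 50 nM, b-H3K14Ac 50 nM, 1x PBS pH 7.4 + 0.01% Tween-20. Preincubation 30 min RT; cpd 30 min RT (top 110 uM); beads 20 min RT, light-protected.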
HP1b binding inh – inhibitors of HP1-beta chromodomain binding to methylated histone tails; AlphaScreen HP1-beta / biotin-H3K9me3 peptide binding; 390,000 compounds, 0.56% hits; P83916; Potency, µM (doses to about 114 µM), inactives show at the highest dose activity change, negative = inhibition, most hits filed as inhibitors; note: nearly all actives have a fitted effect of over 70% in size
Target sequence (P83916 whole entry, looked up): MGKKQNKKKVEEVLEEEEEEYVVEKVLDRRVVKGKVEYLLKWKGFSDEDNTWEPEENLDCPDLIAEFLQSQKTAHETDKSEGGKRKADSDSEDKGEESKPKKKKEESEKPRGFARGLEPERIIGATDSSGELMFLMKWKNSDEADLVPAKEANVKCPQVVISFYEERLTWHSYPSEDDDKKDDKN
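HP1-beta protein (50 nM final) preincubated 30 min at room temperature with biotinylated H3(1-18)K9me3 peptide (50 nM) in PBS pH 7.4, 0.01% Tween-20, then compound added for 30 min. AlphaScreen streptavidin donor/nickel chelate acceptor beads (10 ug/mL final), 30 min dark, luminescence read.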
G9a inh – blocks human histone lysine methyltransferase G9a | 350,000 compounds, 8.8% hits | Q96KQ7 | Potency, µM (top dose mostly 102 µM), for the others: at the top dose activity, negative = inhibition, hits mostly inhibitors | G9a H3K9 monomethylation, AlphaScreen, 2 h; note: % is set by controls: 0 for no effect and ±100 for the full control effect; nearly all actives have a fitted effect of over 75% in size
Target sequence (Q96KQ7 913-1193 limits assumed): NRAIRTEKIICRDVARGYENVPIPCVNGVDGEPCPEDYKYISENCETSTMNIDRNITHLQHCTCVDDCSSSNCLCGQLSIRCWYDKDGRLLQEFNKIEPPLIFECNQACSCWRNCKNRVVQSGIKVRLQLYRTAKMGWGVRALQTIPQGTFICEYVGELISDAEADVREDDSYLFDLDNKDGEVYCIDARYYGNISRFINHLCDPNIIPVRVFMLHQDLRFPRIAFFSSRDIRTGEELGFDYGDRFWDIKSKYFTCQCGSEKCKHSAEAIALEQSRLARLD
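Signal arises when biotinylated H3K9 peptide, once monomethylated, bridges streptavidin donor and antibody-captured acceptor beads. Enzyme at 20 nM was preincubated 15 min with test compounds; peptide 500 nM and SAM 20 uM then reacted for 2 h.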
Sfp inh – blocks B. subtilis Sfp PPTase activity; AID 1490; 310,000 compounds, 3.5% hits; Potency, µM, for inactives: largest response in the series, negative = inhibition, actives largely listed as inhibitors; Biochemical Sfp PPTase activity, qHTS; Q9F4F7;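 note: the enzyme is Sfp with the accession as filed and its product quenches rhodamine fluorescence; 0% = enzyme reaction without inhibitor and -100% = no enzyme wells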
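Fluorescence-quenching assay with 15 nM Sfp, 5 uM rhodamine-CoA and 12.5 uM BHQ-2-labelled ybbR peptide in pH 7.6 Hepes/MgCl2 buffer. Enzyme was pre-incubated with compound for 15 min at room temperature. Rate was taken from the 30-min fluorescence change (525/598 nm).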
The depositor's hits bear a star; ! = a repeat was not active; [ ] = dose if it differs, or a comment. Most compounds without a hit are left out; they make up all but 12% or so of the library. Calls come from the whole dose curve; as a rule, active = well fitted curve in the direction sought with a large enough effect; inconclusive = small, poorly fitted or top-dose-only effect, or another doubt; inactive = no such curve, though single readings can be large; an effect the other way counts as inactive or inconclusive. Potency is the fitted concentration of half-maximal effect.

Screening Cc1ccc(NC(=O)Nc2ccc3nc(N4CCN(C)CC4)cc(C)c3c2)cc1F returned JMJD2A Tudor inh -14%, BAZ2B inh 3%[57.1 µM], HP1b binding inh 41% and G9a inh -31%[59 µM].
c1cnc(N2CC[C@@]3(CCCNC3)C2)nc1 was read as G9a inh -21%[12.7 µM] and Sfp inh inconclusive.
For CC[C@H]1C2CC3[C@@H]4N(C)c5ccccc5[C@]45C[C@@H](C2[C@H]5O)N3[C@@H]1O (stereo partly specified) the results were Sfp inh 8%.
Screening CN1C(=O)N(C)C(=O)C2(Cc3cc(NC(=O)c4ccccc4Cl)ccc3N3CCCC32)C1=O (stereo unspecified) returned JMJD2A Tudor inh inconclusive, BAZ2B inh -11%, HP1b binding inh 41% and Sfp inh -18%.
`COc1cc(C=C2C(=O)NC(=O)NC2=O)ccc1OS(=O)(=O)c1ccccc1[N+](=O)[O-]` gave JMJD2A Tudor inh 32µM*, BAZ2B inh 50µM*, HP1b binding inh inconclusive, G9a inh 10µM* and Sfp inh 50µM*.
Cc1cc(-c2nc3ncccc3o2)ccc1NC(=O)c1ccccc1Br was read as JMJD2A Tudor inh 4%, BAZ2B inh 6%, HP1b binding inh 48% and G9a inh -1%[59 µM].
Screening C[C@]12CC[C@H](O)C[C@H]1CCC1C2CC[C@]2(C)[C@@H](c3ccc(=O)oc3)C[C@H]3O[C@]132 (stereo partly specified) returned G9a inh -34%[12.7 µM] and Sfp inh 0%.
`O=C1NC(=O)N(Cc2ccc(F)cc2)C(=O)/C1=C\C=C\c1ccco1` gave JMJD2A Tudor inh -20%[11.4 µM], BAZ2B inh 56µM*, HP1b binding inh 9%, G9a inh 40µM* and Sfp inh inconclusive.
For O=C(O)c1ccccc1-c1ccc(C=C2C(=O)N(c3ccccc3)C(=S)N(c3ccccc3)C2=O)o1 the results were JMJD2A Tudor inh 50µM*, L3MBTL1 inh -1%[2.29 µM], BAZ2B inh 71µM*, HP1b binding inh -17%, G9a inh 18%[0.501 µM] and Sfp inh 50µM*.
NC(=O)C[N+]1(CC#CC(O)(c2ccccc2)c2ccccc2)CCCC1 was read as JMJD2A Tudor inh 32µM*, BAZ2B inh -3%, HP1b binding inh 22%, G9a inh 35µM* and Sfp inh -12%.
Screening O=[N+]([O-])c1cc2c(cc1CNCCc1ccc3c(c1)OCO3)OCO2 returned JMJD2A Tudor inh 1.1µM*, L3MBTL1 inh -9%, BAZ2B inh 25µM*, HP1b binding inh 40µM*, G9a inh inconclusive and Sfp inh 50µM*.
COc1ccccc1NC(=O)c1cc[n+](C)cc1 was read as JMJD2A Tudor inh -4%, L3MBTL1 inh 3%, BAZ2B inh inconclusive, HP1b binding inh 16%, G9a inh 35µM* and Sfp inh 23%.
For O=c1[nH]c(=S)n(C2CC2)c(O)c1/C=N/Nc1cccc2ccccc12 the results were JMJD2A Tudor inh inconclusive, L3MBTL1 inh -25%, BAZ2B inh inconclusive, HP1b binding inh 3%, G9a inh 1.4µM* and Sfp inh 20µM*.
Clc1cccc(N2CCNCC2)c1Cl was read as JMJD2A Tudor inh -2%, L3MBTL1 inh 9%, BAZ2B inh -1%, HP1b binding inh 30%, G9a inh 3%[59 µM] and Sfp inh 16%.
Screening CCc1nn2c(=O)cc(N3CCN(C)CC3)nc2s1 returned JMJD2A Tudor inh -18%.
`CCn1c(N)c(C(=O)NC)sc1=S` gave JMJD2A Tudor inh 56µM*, BAZ2B inh inconclusive, HP1b binding inh -68%, G9a inh inconclusive and Sfp inh 2.2µM*.
CCC1C2CC3C4N(C)c5ccccc5[C@]45CC(C2C5O)N3C1O (stereo partly specified) was read as G9a inh -3%[2.33 µM] and Sfp inh 10%.
`CCOC(=O)c1ccccc1NC(=O)N(Cc1ccc(CC)cc1)Cc1cn[nH]c1-c1ccc(OC)cc1` gave JMJD2A Tudor inh 17%, BAZ2B inh 26%, HP1b binding inh 64% and G9a inh 8%[59 µM].
`C=C(C)C1CCC(C)=CC1c1c(OC)cc(C)cc1OC` (stereo unspecified) gave Sfp inh 1%.
NCCCCC(NC(CCc1ccccc1)C(=O)O)C(=O)N1CCCC1C(=O)O (stereo unspecified) was read as G9a inh -46%[2.33 µM] and Sfp inh -7%.
For CC(C)(O)C1C2OC(=O)C1[C@]1(O)CC3O[C@@]34C(=O)OC2[C@@]14C (stereo partly specified) the results were G9a inh -2%[2.33 µM] and Sfp inh -4%.
Cc1ccc(N)c(C(=O)c2ccc(Br)cc2)c1 was read as JMJD2A Tudor inh 28µM*, BAZ2B inh 40µM*, HP1b binding inh inconclusive, G9a inh 16µM* and Sfp inh 0%.
O=C1NC(=O)C(=Cc2cc3c(cc2[N+](=O)[O-])OCO3)C(=O)N1 was read as JMJD2A Tudor inh -35%, L3MBTL1 inh -5%, BAZ2B inh -29%, HP1b binding inh 0%, G9a inh 7.9µM* and Sfp inh -89%.
For CC(=O)Oc1ccc(Cl)c2cccnc12 the results were G9a inh -8%[2.33 µM] and Sfp inh 22%.
For CCC(=O)Nc1cccc(-c2nnc(SCC(=O)NCc3ccco3)n2C)c1 the results were JMJD2A Tudor inh -10%, L3MBTL1 inh 3%, BAZ2B inh -1%, HP1b binding inh 24%, G9a inh 50µM* and Sfp inh -12%.
`COc1ccc(CCNC(=O)CCS(=O)(=O)c2ccc3c(c2)oc(=O)n3C)cc1OC` gave JMJD2A Tudor inh -9%, BAZ2B inh -17%, HP1b binding inh 64%, G9a inh 64% and Sfp inh 18%.
`COc1ccccc1N1CCN(CCc2c[nH]c3cc4c(cc23)OCO4)CC1` gave JMJD2A Tudor inh 25µM* and HP1b binding inh inconclusive.
For CCCCC(=O)N/N=C/c1c(O)n(Cc2ccc(F)cc2)c(=O)[nH]c1=O the results were JMJD2A Tudor inh -30%, BAZ2B inh inconclusive, HP1b binding inh 26%, G9a inh -12% and Sfp inh 16%.
